Compounds with a hit are over-represented: about 4.6% of the library has one in this group of screens.
HIF-2a block = blocks HIF-2a reporter activity; 786-0 RCC cells HIF-2a reporter, luciferase luminescence, overnight; inhibition, % at 18.8 µM; 360,000 compounds, 0.72% hits; AID 624352;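 active means inhibition of the luminescence signal of 40% or more relative to plate controls, in a single-dose primary screen at 18.75 µM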
Mdm2 MdmX PPI = human Mdm2/MdmX binding inhibition; O15151+Q00987; SaOS-2 split-luciferase Mdm2/MdmX complementation, luminescence; inhibition, % at 8 µM; 330,000 compounds, 3% hits; AID 485346;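 active means inhibition of at least 50% at 8 µM in the primary screen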
Target sequence (O15151 whole entry, looked up): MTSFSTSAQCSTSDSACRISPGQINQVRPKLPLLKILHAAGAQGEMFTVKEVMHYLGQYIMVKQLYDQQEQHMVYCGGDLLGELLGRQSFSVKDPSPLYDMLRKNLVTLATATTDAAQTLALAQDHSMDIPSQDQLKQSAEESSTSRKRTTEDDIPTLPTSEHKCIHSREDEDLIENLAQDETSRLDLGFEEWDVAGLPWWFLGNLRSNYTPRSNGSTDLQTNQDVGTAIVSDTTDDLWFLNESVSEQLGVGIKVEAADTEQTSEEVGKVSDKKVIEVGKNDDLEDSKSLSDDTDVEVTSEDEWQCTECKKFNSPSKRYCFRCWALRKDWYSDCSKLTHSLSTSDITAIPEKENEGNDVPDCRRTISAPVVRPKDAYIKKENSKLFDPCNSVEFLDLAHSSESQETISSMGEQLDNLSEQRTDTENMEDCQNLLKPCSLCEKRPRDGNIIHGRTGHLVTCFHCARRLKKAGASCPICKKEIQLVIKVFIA
Target sequence (Q00987 whole entry, looked up): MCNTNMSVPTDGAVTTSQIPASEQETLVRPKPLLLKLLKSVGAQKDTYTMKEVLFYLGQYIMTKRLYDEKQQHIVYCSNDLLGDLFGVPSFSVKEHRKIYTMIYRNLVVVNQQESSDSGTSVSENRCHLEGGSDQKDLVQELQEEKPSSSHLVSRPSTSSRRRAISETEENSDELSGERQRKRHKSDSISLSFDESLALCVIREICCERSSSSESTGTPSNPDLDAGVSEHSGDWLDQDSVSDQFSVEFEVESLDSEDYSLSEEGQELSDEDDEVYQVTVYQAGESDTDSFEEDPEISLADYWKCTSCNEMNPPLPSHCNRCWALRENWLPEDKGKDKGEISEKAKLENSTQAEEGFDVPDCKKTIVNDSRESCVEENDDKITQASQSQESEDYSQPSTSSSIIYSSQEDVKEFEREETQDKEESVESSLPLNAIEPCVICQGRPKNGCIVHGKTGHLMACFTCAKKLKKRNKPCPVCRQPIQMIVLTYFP
ABHD5-PLIN5 inh = inhibitors of human ABHD5-perilipin-5 interaction | Q00G26+Q8WTS1 | Split G. princeps luciferase complementation, luminescence, 4 h | inhibition, % at 4 µM | 360,000 compounds, 0.78% hits;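 active means inhibition above the mean inhibition across every tested compound plus 3 SD, cut at about 22% in these data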;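 further: 0% = DMSO only wells and the 100% control is not disclosed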
Peg3 prom inh = Peg3 promoter activity inhibition | inhibition, % at 20 µM | AID 588405 | 360,000 compounds, 1.7% hits | HeLa PEG-Prom luciferase reporter, luminescence, overnight;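 active means inhibition of at least 50% at 20 µM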
CF NFkB inh = blocks PAF-induced NF-kB reporter in cystic fibrosis cells; KKLEB NF-kB-GFP reporter, GFP fluorescence overnight; 360,000 compounds, 0.86% hits; AID 588850; inhibition, % at 5 µM;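 active means at least 50% inhibition at 5 µM, scaled per plate between neutral and stimulator controls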;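 further: PAF is a Pseudomonas aeruginosa culture filtrate used as stimulus; plate controls were PAF-stimulated DMSO wells for no effect and unstimulated DMSO wells for full effect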
KKLEB cytotox = reduces viability of KKLEB cystic fibrosis airway cells | activity change (cytotoxicity), % at 5 µM | KKLEB CF airway cells viability, ATPlite luminescence, overnight; active compounds read low; cells stimulated with P. aeruginosa culture filtrate | 360,000 compounds, 0.36% hits;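 active means corrected activity change at or below -50% at 5 µM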
The depositor's hits bear a star; . = not tested or not shown; ! = a repeat was not active.

SMILES	HIF-2a block	Mdm2 MdmX PPI	ABHD5-PLIN5 inh	Peg3 prom inh	CF NFkB inh	KKLEB cytotox
O=C(c1ccoc1)N1CCN(c2cc(-c3ccco3)nc3cc(-c4ccccc4)nn23)CC1	-12	.	11	74*	12	-8
C[C@@H]1CN([C@H](C)CO)C(=O)c2c(c3ccccc3n2C)-c2ccccc2CO[C@H]1CN(C)Cc1ccc(-c2ccccc2)cc1	-15	.	-9	83*	4	0
CCN(CC)c1nc(-c2ccccc2)nc2ccccc12	8	-12	-6	7	-4	-11
O=S(=O)(NCc1nnc2ccccn12)c1ccc(Cl)cc1	10	23	3	1	-18	11
CCCCC[C@@H](C)N1C[C@H](COCc2ccccc2)Oc2cc(N3CC[C@H](O)C3)ccc2S1(=O)=O	12	.	-2	.	.	.
CCOc1ccc(C(=O)Nc2cc(-c3nc4ccccc4[nH]3)ccc2C)cc1[N+](=O)[O-]	-29	45	11	25	10	-19
C#CCOCCOCCOCCNc1nc(N2CCOCC2)nc(N2CCN(C(=O)CCCCCCCCCCNC(=O)[C@@H](CCC(=O)O)n3cc(CCCCCN)nn3)CC2)n1	9	30	7	-7	-1	14
Cc1cnc(C)c(Nc2nc(C(N)Cc3ccc(C(F)(F)F)cc3)cs2)n1 (stereo not drawn)	12	.	-10	108*	16	-12
O=C(CSc1nc2ncc(Br)cc2[nH]1)Nc1ccccc1-c1ccccc1	24	28	6	53*	43	-9
Cc1ccc(Cc2c(-c3ccco3)nc3ccc(Br)cn23)cc1	-16	.	58*	-172	48	-10
c1ccc(-c2cn3c4c(sc3n2)CCCC4)cc1	19	33	3	53*!	-28	-58*
CN(CC(=O)Nc1ccc(F)c(F)c1)S(=O)(=O)c1cccc2cccnc12	15	3	5	2	6	2
COc1ccc(S(=O)(=O)c2cnc3ccccc3n2)cc1	11	36	1	22	16	0
CC(C)(C)S(=O)N1Cc2cc(C(=O)N3CCc4ccccc4C3)nc(-c3cccc(-c4ccncc4)c3)c2[C@H]1CCO (stereo partly drawn)	13	.	-2	0	16	-6
CN(C(=O)CSc1nnc(COc2ccccc2F)n1N)C1CCS(=O)(=O)C1 (stereo not drawn)	7	5	0	-3	-22	-2
CCN(CC)CCOCCOC(=O)C(CC)(CC)c1ccccc1	14	-14	23*	10	-2	4
CCN(CC)CCNc1ccc(C)c2sc3ccc(O)cc3c(=O)c12	10	.	14	98*	-171	5
O=C1c2ccccc2C(=O)N1OS(=O)(=O)c1ccc(F)cc1	29	.	4	61*	-8	12
CCN(c1ccccc1)S(=O)(=O)c1ccc(Cl)c(NC(=O)CSc2nc(N)cc(=O)[nH]2)c1	9	.	-3	-2	8	8
CCC(=O)c1ccc(OCC(=O)Nc2nc(-c3cccnc3)cs2)cc1	1	16	5	17	-14	3
CCn1ccnc1CN1CCCCC1C(=O)Nc1ccc(Oc2cccnc2)cc1 (stereo not drawn)	0	49	5	17	-36	14
NCC1CCN(c2nc3ccccc3c3c2CCCC3)CC1	-5	.	5	102*	15	-3
Oc1ccc(N=Nc2cccc(Cl)c2)cc1C=Nc1ccc(N2CCOCC2)cc1	-11	.	-9	-19	68*	-10
O=C1C(Cl)=C(N2CCC(C(=O)O)CC2)C(=O)c2ccccc21	-7	-20	-22	5	14	1
COc1cc(/C=C/CN2CCC(C(=O)NC(c3ccc(F)cc3)c3ccc4ccccc4n3)CC2)ccc1OC(C)=O (stereo not drawn)	-42	.	11	91*	14	-2
SMILES	HIF-2a block	Mdm2 MdmX PPI	ABHD5-PLIN5 inh	Peg3 prom inh	CF NFkB inh	KKLEB cytotox
COc1ccc(NC2CCCN(C(=O)CCC(=O)c3ccc(F)cc3)C2)cc1 (stereo not drawn)	-131	1	-10	-92	-27	17
OCC1OC(n2cnc3c(NCc4ccco4)ncnc32)C(O)C1O (stereo not drawn)	-87	.	-11	87*	48	-22
CN(C)c1ccc(C=Nc2ccccc2C(N)=O)cc1	6	-21	2	63*	-3	-41
CCCc1ccc(Oc2cn[nH]c2-c2ccc(O)c(C)c2O)cc1	-78	24	-14	10	53*	3
CC(C)C[C@H]1CNC(=S)N1CC1CCCN1C[C@H](Cc1ccc(O)cc1)N1C[C@H](Cc2ccccc2)N(CC2CCCCCC2)C1=S (stereo partly drawn)	-6	.	8	-14	10	2
Cc1nc2cc(N3CCCCC3)c(NC(=O)c3ccncc3)cc2c(=O)n1Cc1ccccc1	-3	.	2	86*	15	-7
COc1ccc(C(=O)Nc2cccc(OC)c2)cc1	-210	-92	7	-178	-2	1
CC(=O)NC1=NC(=O)/C(=C/c2cn(C(C)=O)nc2-c2ccccc2)S1	6	44	-32	-6	57*	-5
Cn1c(NCc2cccnc2)nc2cc(-c3cccc(C(F)(F)F)c3)sc2c1=O	-59	.	11	-19	6	-15
O=[N+]([O-])c1cccnc1N1CCN(Cc2ccc3c(c2)OCO3)CC1	-19	-7	8	-47	4	0
O=C(Nc1cccc(-c2csc(Nc3cccc(C(F)(F)F)c3)n2)c1)c1ccccc1	-6	43	-24	37	23	-5
CC(=O)Nc1ccc(/C=C2\CCc3ccccc3C2=O)cc1	-234	-24	11	-308	4	-57*
CC(C)C[C@H]1CNC(=S)N1CC1CCCN1C[C@H](CC(C)C)N1C[C@H](Cc2ccc(O)cc2)N(CC2CCCCC2)C1=S (stereo partly drawn)	-5	.	-11	78*	36	8
COc1ccc(N(C(=O)Cc2cccs2)C(C(=O)NC2CCCC2)c2ccncc2)cc1OC (stereo not drawn)	18	17	-3	2	-3	14
Cc1nn(-c2ccccn2)c2c1C(=O)C(Br)CC2 (stereo not drawn)	9	.	-6	16	-18	4
C#CCOCCOCCOCCNc1nc(N2CCN(C(=O)[C@H](CCCCN)n3cc([C@@H](N)C(C)CC)nn3)CC2)nc(N2CCN(C(=O)[C@H](Cc3cc4ccccc4[nH]3)n3cc([C@@H](N)CC(C)C)nn3)CC2)n1 (stereo partly drawn)	15	-2	24*	-5	-6	19

Source: PubChem BioAssay
